# Compound activity as filed in PubChem BioAssay.
# The entries come from a sample that favours hits as a whole.
# Shiga inhibitor: inhibitors of Shiga toxin in Vero cells; Vero cells, Shiga toxin protein synthesis inhibition reporter; inhibition, % at 38.7 µM; actives 9.2% (n = 290,000); AID 2315; in the data active means inhibition mostly above about 28%, no sharp cut-off; inactive means mostly below about 43%; further: 0% is about no effect
# CHX counter: counter-screen for Shiga toxin inhibitors: cycloheximide protein synthesis inhibition. cell reporter, cycloheximide protein synthesis inhibition counterscreen. max response, %. actives 12% (n = 300,000). AID 2314; in the data active means max response mostly above about 13%, no sharp cut-off; inactive means mostly below about 14%; further: read at 38.3 µM for the half of the compounds with a filed dose; 0% is about no effect
# Tb PYK inh: T. brucei pyruvate kinase inhibition; Q57TT1; TbPYK enzyme, Kinase-Glo Plus ATP luminescence, 45 min; Potency, µM (titrated, usually from 76.8 µM), inactives show at the highest dose activity, negative = inhibition, most hits filed as inhibitors; actives 0.12% (n = 410,000); AID 624173; further: potency means the concentration at half of the fitted maximal effect; on the % scale 0 is the no-effect control and ±100 the full control effect; nearly all actives have a fitted effect of over 50% in size
#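 Luminescence from Kinase-Glo Plus, added after a 45-minute room-temperature reaction, served as the end-point read-out. The enzyme and substrate were preincubated with compound before ADP (130 uM final) initiated turnover. Concentration-effect curves came from normalized qHTS data.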
# Giardia FBPA inh: blocks Giardia fructose-bisphosphate aldolase activity | purified Giardia FBPA | Potency, µM (top dose mostly 59.6 µM), inactives show at the highest dose activity, negative = inhibition, hits mostly inhibitors | actives 0.71% (n = 290,000); further: potency means the concentration at half of the fitted maximal effect; on the % scale 0 is the no-effect control and ±100 the full control effect; nearly all actives have a fitted effect of over 55% in size
# Target sequence (A8B2U2 whole entry, looked up): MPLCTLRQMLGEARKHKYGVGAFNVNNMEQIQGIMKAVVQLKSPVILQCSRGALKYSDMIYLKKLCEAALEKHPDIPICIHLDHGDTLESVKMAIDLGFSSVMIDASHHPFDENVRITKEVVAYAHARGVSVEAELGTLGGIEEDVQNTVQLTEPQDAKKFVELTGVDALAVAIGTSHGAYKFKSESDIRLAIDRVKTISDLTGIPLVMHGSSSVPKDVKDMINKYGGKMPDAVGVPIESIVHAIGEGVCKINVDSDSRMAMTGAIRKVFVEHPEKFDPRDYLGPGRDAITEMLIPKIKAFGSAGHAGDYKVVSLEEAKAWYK
#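 40 nM FBPA preincubated 10 min at RT with compound (up to 57.5 uM final), then substrate plus GAPDH/TPI/NAD/arsenate coupling and diaphorase/resazurin added. Fluorescence read after 20 min at RT, 525/598 nm.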
# Sm TGR inh: blocks Schistosoma mansoni thioredoxin glutathione reductase; AID 485364; Potency, µM (highest dose often 114 µM), inactives show top-dose activity change, negative = inhibition, hits mostly inhibitors; purified TGR, DTNB reduction, TNB absorbance 405 nm; actives 3% (n = 360,000); further: potency means the concentration at half of the fitted maximal effect; on the % scale 0 is the no-effect control and ±100 the full control effect; nearly all actives have a fitted effect of over 60% in size
#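 TGR 20 nM + NADPH 100 uM (dispensed conc.), cpd preinc 15 min RT; start with NADPH (500 uM addition) then DTNB (15 mM addition). Kinetic TNB absorbance, 405 nm filter. Four-parameter Hill fit across titration.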
# LmPK inh: inhibitors of Leishmania mexicana pyruvate kinase; Potency, µM (titrated, usually from 57.5 µM), for the others: top-dose activity change, negative = inhibition, usual class: inhibitors; Q27686; actives 0.37% (n = 290,000); purified LmPK, Kinase-Glo ATP luminescence, 1 h; further: potency means the concentration at half of the fitted maximal effect; on the % scale 0 is the no-effect control and ±100 the full control effect
#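 Purified LmPK (0.1 nM) with 0.5 mM PEP and 0.1 mM ADP in imidazole buffer pH 7.2 with MgCl2/KCl, 1 h at room temperature. ATP formed was read by luciferase luminescence and normalized to no-enzyme and uninhibited controls.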
# * hit, by the source's call; ? = inconclusive; / = not tested or not shown; [ ] = another dose, or the depositor's remark. Unless noted, the call rests on the fitted dose curve; in most records, active means well fitted curve in the direction sought with a large enough effect; inconclusive means small, poorly fitted or top-dose-only effect, or another doubt; inactive means no such curve, though single readings can be large; an effect the other way counts as inactive or inconclusive.
SMILES,Shiga inhibitor,CHX counter,Tb PYK inh,Giardia FBPA inh,Sm TGR inh,LmPK inh
CC(C)c1cc2c(c(O)c1O)[C@@]1(C(=O)O)CCCC(C)(C)[C@@H]1CC2,11,4,/,10µM*,/,/
N#CC(C#N)=Cc1ccc(-c2ccccc2F)o1,-11,-3,1%,4%,4µM*,-1%
CCOP(=O)(Cc1ccc(C(C)(C)CC(C)=O)o1)OCC,-13,-1,-2%,-1%,16µM*,3%
Cc1noc(C)c1C(=O)N1CCC2(CC1)CN(c1ccccc1)C2,/,/,5%,-17%,/,/
COc1ccc(C(C)=O)cc1COC(=O)c1ccc2ccccc2n1,-16,2,-4%,-9%,25µM*,3%
O=C1CN(c2nc(-c3cccnc3)nc3scc(-c4ccccc4)c23)CCN1,25,19*,-1%,5%,-16%,5%
O=C(Nc1ncn[nH]1)c1c(Cl)ccc(Cl)c1Cl,-1,-4,-6%,-5%,1%,-3%
CCC1CCCCN1C(=O)CCc1nnc(Cc2cc(OC)ccc2OC)o1 (configuration not stated),93*,54*,5%,5%,1%,5%
O=C(CSc1nc2ccccc2n1Cc1ccccc1Cl)N/N=C/c1ccccc1C(=O)O,39,17*,-23%,8%,4%,0%
C=C(C)Cn1c(SCC(=O)Nc2ccccc2C)nc2sc3c(c2c1=O)CCCC3,/,/,2%,/,-4%,/
COc1ccc(OC)c(NC(=O)c2c(NCc3ccc(C)o3)sc3c2CCCCC3)c1,/,/,?,/,3.5µM*,/
CCN1CCN(c2cc(C)c3cc(NC(=S)N4CCCC(C)C4)ccc3n2)CC1 (configuration not stated),62*,33*,2%,-9%,3%,7%
CCOc1ccccc1NC(=O)c1nnn(CC(=O)Nc2ccc(OC)c(OC)c2)c1N,/,/,-6%,/,2%,/
CCc1cnc2c(c1SCC(=O)NCc1ccc(C)cc1)c(=O)n(C)c(=O)n2C,/,/,-2%,/,0%,/
CC(C)(C)n1ncc2c(=O)n(CC(=O)N3CCCC3)cnc21,-7,8,4%,2%,0%,-2%
Cc1ccccc1OC1C=CC(C#Cc2ccc(Br)cc2)OC1CO (configuration not stated),/,/,/,0%[12.9 µM],/,/
O=C(Nc1cccc(F)c1)C1CCN(S(=O)(=O)c2ccc3[nH]c4c(c3c2)CCCCC4)CC1,/,/,2%[15.4 µM],/,0%,/
COc1ccc(COc2ccc3c(C)cc(=O)oc3c2)cc1,134*,67*,3%,3%,0%,-8%
COC(=O)c1ccc(CNC(=O)COC(=O)c2cc(Cl)ccc2O)cc1,/,/,0%,/,/,/
Cc1n[nH]c(=S)n1/N=C/c1ccc(-c2ccccc2[N+](=O)[O-])o1,33,13*,7.9µM*,-11%,10%,-11%
COc1ccc(C2CCCN2C(=S)Nc2cccc(Cl)c2)cc1OC (configuration not stated),11,21,-4%,-10%,13%,12%
N#Cc1ccc(OC(=O)c2cnccn2)cc1,-1,1,8%,-25%,22µM*,6%
Cc1cc(C)n2nc3nc(N4CCCCC4)nc(-c4ccco4)c3c2n1,-5,1,?,?,1.4µM*,0%
N#CC1(c2ccccc2)CCC(=NNS(=O)(=O)c2ccccc2)CC1 (configuration not stated),/,/,-2%,/,40µM*,/
O=C(CSc1nc(-c2ccc(F)cc2)cc(C(F)(F)F)n1)NCCc1ccccc1,/,/,1%,/,-1%,/
SMILES,Shiga inhibitor,CHX counter,Tb PYK inh,Giardia FBPA inh,Sm TGR inh,LmPK inh
O=C(CCc1nnc(CCCCc2ccccc2)o1)N(CCO)Cc1ccccc1,1,-2,1%,0%,-13%,10%
CCN1CCN(c2cc(C)c3cc(NC(=O)c4ccncc4)ccc3n2)CC1,-21,-3,-1%,-3%,?,0%
Cn1c(=O)c(-c2cc(F)cc(F)c2)nc2cnc(Nc3ccccc3)nc21,/,/,/,-3%,/,/
COc1ccc(C(=O)N2CC(c3ccccc3)CC2=O)cc1 (configuration not stated),63*,44*,2%,6%,19%,3%
O=C(COc1ccc2c(c1)CCC2)N1CCc2ccccc21,98*,43*,?,-2%,11%[11.4 µM],4%
O=C(CCn1ccc2cc(S(=O)(=O)N3CCCC3)ccc21)NCc1ccccc1Cl,/,/,-6%,/,-1%,/
CC(C)N1C(=O)CC(Nc2ccc(N3CCOCC3)cc2)C1=O (configuration not stated),30,39*,-4%,-2%,35µM*,-11%
CC(c1ccon1)N(C)Cc1cn(C)nc1-c1cccc(Cl)c1 (configuration not stated),-3,-1,7%,0%,28µM*,11%
CN(C)S(=O)(=O)N1CCCC(C(=O)c2ccc(-c3ccccc3)c(F)c2)C1 (configuration not stated),35*,15*,2%,1%,14%,12%
Cc1cc(C)cc(OCc2ccc(C(=O)NN)o2)c1,21,1,-1%,-3%,21%,2%
O=C(O)c1ccc2c(c1)C(=O)N([C@H](Cc1cccc3ccccc13)C(=O)O)C2=O,-4,-3,6%,12%,5%,/
CCCC(=O)OCC(=O)Nc1ccc(N=Nc2ccccc2)cc1,84*,62*,3%,5%,1%,1%
CCc1ccc2occ(CC(=O)Nc3sc4c(c3C(=O)OC)CCC4)c2c1,/,/,3%,/,2%,/
Cc1nnc(Cc2ccco2)c2n[nH]c(C)c12,/,/,-4%,/,/,/
Cc1noc(C)c1C(=O)N1CCC2(CC1)CN(c1cccc(-c3ccccc3)c1)C2,/,/,1%,-9%,/,/
COc1ccc2ccc3cccc[n+]3c2c1,/,/,3%,/,/,/
S=C(N/N=C/c1ccc(Cl)cc1)N1CCOCC1,97*,41*,-17%,?,-12%,2%
